The record followed here is PubChem BioAssay (EPA / NIEHS).

Calls of active or inactive are those of the source. The calls were made as follows: active = hit-call score of the fitted dose curve at least 0.9, where 1 is the maximum; inactive = score below 0.9.

Holding throughout (conditions): mRNA level, 48 h; actives raise or lower the signal
Read-out in assay [1]: Cytochrome P450 (CYP24A1), CYP24A1 (gene 1591)
Description: LTEA_HepaRG_CYP24A1: Life Technologies and Expression Analysis (LTEA) Assay for Cytochrome P450 (CYP24A1) using HepaRG (AID 2283478). The gist of the method: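 HepaRG, 48 h chemical exposure, 8-pt half-log CRC from 100 uM, 0.5% DMSO vehicle, duplicates. Endpoint: CYP24A1 mRNA by Fluidigm TaqMan qRT-PCR, normalized ACTB/GAPDH/POLR2A; gain/loss fit vs DMSO.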

Read-out in assay [2]: Cytochrome P450 (CYP1A2), CYP1A2 (gene 1544)
The assay can be described thus: LTEA_HepaRG_CYP1A2: Life Technologies and Expression Analysis (LTEA) Assay for Cytochrome P450 (CYP1A2) using HepaRG (AID 2283479). In a few lines:
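CYP1A2 transcript induction or loss, quantified by Fluidigm qRT-PCR against three housekeeping genes, was fitted bidirectionally against 0.5% DMSO controls. Human HepaRG cells received eight half-log concentrations from 100 uM over 48 h.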

Read-out in assay [3]: cysteine-aspartic acid protease (CASP8), CASP8 (gene 841)
Description: LTEA_HepaRG_CASP8: Life Technologies and Expression Analysis (LTEA) Assay for cysteine-aspartic acid protease (CASP8) using HepaRG (AID 2283480). The gist of the method: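 HepaRG, 48 h exposure, duplicate wells; 8 conc, half-log from 100 uM, 0.5% DMSO. Serum-free induction medium. CASP8 mRNA by TaqMan qRT-PCR, norm. ACTB/GAPDH/POLR2A; gain/loss fitted vs DMSO.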

Read-out in assay [4]: Cytochrome P450 (CYP2B6), CYP2B6 (gene 1555)
The assay can be described thus: LTEA_HepaRG_CYP2B6: Life Technologies and Expression Analysis (LTEA) Assay for Cytochrome P450 (CYP2B6) using HepaRG (AID 2283481). In a few lines:
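HepaRG cells plated 48 h, switched to serum-free induction medium, then dosed 48 h (8 points, half-log from 100 uM, 0.5% DMSO). RNA isolated; CYP2B6 expression measured by qRT-PCR; gain or loss fitted relative to DMSO.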

Read-out in assay [5]: Cytochrome P450 2C19 (Homo sapiens) (UniProt P33261)
Description: LTEA_HepaRG_CYP2C19: Life Technologies and Expression Analysis (LTEA) Assay for CYP2C19 using HepaRG (AID 2283482). In a few lines: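 Transcript levels of CYP2C19 were quantified by qRT-PCR after HepaRG cells were treated for 48 hours with test chemicals up to 100 uM (eight half-log concentrations, 0.5% DMSO vehicle). Gain or loss of signal was fitted relative to DMSO.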

Read-out in another assay: CYP2C8 (gene 1558)
Description: LTEA_HepaRG_CYP2C8: Life Technologies and Expression Analysis (LTEA) Assay for CYP2C8 using HepaRG (AID 2283483). In a few lines: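 CYP2C8 mRNA induction or loss, by qRT-PCR normalized to ACTB/GAPDH/POLR2A, is read in HepaRG cells after 48 h treatment. Concentrations run from 100 uM down in half-log dilutions, with 0.5% DMSO as vehicle and baseline.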

Read-out in another assay: CYP2C9 (gene 1559)
Description: LTEA_HepaRG_CYP2C9: Life Technologies and Expression Analysis (LTEA) Assay for CYP2C9 using HepaRG (AID 2283484). The gist of the method:
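Cells plated 48 h, switched to serum-free induction medium, then treated in duplicate for 48 h at eight concentrations (max 100 uM, 0.5% DMSO). RNA then analysed by qRT-PCR for CYP2C9; curves fitted in both directions relative to DMSO.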

Read-out in the next assay: CYP2E1 (gene 1571)
Description: LTEA_HepaRG_CYP2E1: Life Technologies and Expression Analysis (LTEA) Assay for CYP2E1 using HepaRG (AID 2283485). The gist of the method:
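HepaRG cells, plated 48 h, then exposed 48 h in serum-free induction medium to eight half-log concentrations from 100 uM in 0.5% DMSO, duplicate. CYP2E1 mRNA by qRT-PCR, normalized to ACTB/GAPDH/POLR2A; bidirectional fit versus DMSO.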

Read-out in another assay: CYP4A11 (gene 1579)
The assay can be described thus: LTEA_HepaRG_CYP4A11: Life Technologies and Expression Analysis (LTEA) Assay for CYP4A11 using HepaRG (AID 2283486). The gist of the method: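 HepaRG, 48 h chem exposure, 8 conc (100 uM top, half-log), 0.5% DMSO vehicle; qRT-PCR readout, housekeeping-gene normalized; bidirectional curve fit vs DMSO baseline.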

Read-out in assay [6]: Cytochrome P450 3A4 (Homo sapiens) (UniProt P08684)
The assay can be described thus: LTEA_HepaRG_CYP3A4: Life Technologies and Expression Analysis (LTEA) Assay for CYP3A4 using HepaRG (AID 2283487). The gist of the method:
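In a human hepatic line (HepaRG), duplicate wells were treated 48 h with up to 100 uM chemical in half-log dilutions. Endpoint: CYP3A4 mRNA induction or loss relative to 0.5% DMSO vehicle, by qRT-PCR.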

Read-out in assay [7]: Pro-epidermal growth factor (Homo sapiens) (UniProt P01133)
Description: LTEA_HepaRG_EGF: Life Technologies and Expression Analysis (LTEA) Assay for Epidermal growth factor (EGF) using HepaRG (AID 2283489). The gist of the method: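 HepaRG, 48 h dosing, 100 uM top, half-log x8, 0.5% DMSO. Readout: TaqMan qRT-PCR (Fluidigm array), housekeeping-normalized. Gain or loss of signal fit vs DMSO.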

Read-out in assay [8]: Early growth response protein 1 (EGR1) transcription factor, EGR1 (gene 1958)
Description: LTEA_HepaRG_EGR1: Life Technologies and Expression Analysis (LTEA) Assay for Early growth response protein 1 (EGR1) transcription factor using HepaRG (AID 2283490). In a few lines: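 Read-out is EGR1 mRNA level by qRT-PCR, normalized to three housekeeping genes and analysed for gain or loss of signal against 0.5% DMSO. Source cells: human HepaRG, treated 48 h at up to 100 uM in half-log dilutions.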

Read-out in assay [9]: Ezrin (EZR), EZR (gene 7430)
Description: LTEA_HepaRG_EZR: Life Technologies and Expression Analysis (LTEA) Assay for Ezrin (EZR) using HepaRG (AID 2283491). The gist of the method: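 Gain or loss of EZR mRNA is scored relative to 0.5% DMSO in human HepaRG cultures treated 48 h with test chemicals in duplicate, eight half-log concentrations from 100 uM.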

Read-out in assay [10]: Cytochrome P450 3A7 (Homo sapiens) (UniProt P24462)
Description: LTEA_HepaRG_CYP3A7: Life Technologies and Expression Analysis (LTEA) Assay for CYP3A7 using HepaRG (AID 2283492). The gist of the method: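 Human HepaRG liver cells, 48 h post-plating, switched to serum-free induction medium and exposed in duplicate for 48 h. Dosing: 100 uM top, half-log dilutions, 8 points, 0.5% DMSO vehicle. Read-out: CYP3A7 mRNA, gain or loss fitted against DMSO baseline.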

Read-out in the next assay: CYP3A5 (gene 1577)
The assay can be described thus: LTEA_HepaRG_CYP3A5: Life Technologies and Expression Analysis (LTEA) Assay for CYP3A5 using HepaRG (AID 2283493). The gist of the method:
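HepaRG cells, plated 48 h then in serum-free induction medium, dosed in duplicate for 48 h with eight half-log concentrations up to 100 uM in 0.5% DMSO. Gene mRNA by Fluidigm TaqMan qRT-PCR, normalized to ACTB, GAPDH, POLR2A.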

Read-out in assay [11]: Cytochrome P450 7A1 (Homo sapiens) (UniProt P22680)
The assay can be described thus: LTEA_HepaRG_CYP7A1: Life Technologies and Expression Analysis (LTEA) Assay for Cytochrome P450 7A1 (CYP7A1) using HepaRG (AID 2283496). In a few lines: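 HepaRG cells plated 48 h, then switched to serum-free induction medium and exposed in duplicate for 48 h to 8-point half-log series from 100 uM in 0.5% DMSO. CYP7A1 mRNA by qRT-PCR (TaqMan), normalized to ACTB/GAPDH/POLR2A; bidirectional fit versus DMSO.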

Read-out in assay [12]: Glutathione S-Transferase (GSTA2), GSTA2 (gene 2939)
The assay can be described thus: LTEA_HepaRG_GSTA2: Life Technologies and Expression Analysis (LTEA) Assay for Glutathione S-Transferase (GSTA2) using HepaRG (AID 2283497). The gist of the method: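 HepaRG, 48 h dosing, 8-pt half-log CRC from 100 uM, 0.5% DMSO vehicle, n=2; RNA → Fluidigm TaqMan qRT-PCR; GSTA2 vs ACTB/GAPDH/POLR2A; gain/loss fit vs DMSO.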

Read-out in assay [13]: DNA damage-inducible transcript 3 (DDIT3), DDIT3 (gene 1649)
The assay can be described thus: LTEA_HepaRG_DDIT3: Life Technologies and Expression Analysis (LTEA) Assay for DNA damage-inducible transcript 3 (DDIT3) using HepaRG (AID 2283488). The gist of the method: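 HepaRG cells, 48 h after plating, exposed 48 h in serum-free induction medium to 8 half-log concentrations up to 100 uM in 0.5% DMSO, in duplicate. DDIT3 mRNA measured by TaqMan qRT-PCR, normalized to ACTB, GAPDH and POLR2A. Fitted bidirectionally against DMSO.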

Read-out in assay [14]: Fatty Acid-Binding Protein 1 (FABP1), FABP1 (gene 2168)
The assay can be described thus: LTEA_HepaRG_FABP1: Life Technologies and Expression Analysis (LTEA) Assay for Fatty Acid-Binding Protein 1 (FABP1) using HepaRG (AID 2283494). The gist of the method:
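HepaRG, 48 h post-plating switched to serum-free induction medium, then dosed 48 h (duplicate, 8 pts, ≤100 uM, 0.5% DMSO). RNA → Fluidigm TaqMan qRT-PCR, FABP1 normed to ACTB/GAPDH/POLR2A. Bidirectional curve fit vs DMSO.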

Read-out in assay [15]: Cytochrome P450 4A22 (Homo sapiens) (UniProt Q5TCH4)
The assay can be described thus: LTEA_HepaRG_CYP4A22: Life Technologies and Expression Analysis (LTEA) Assay for Cytochrome P450 4A22 (CYP4A22) using HepaRG (AID 2283495). The gist of the method:
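Readout is CYP4A22 transcript induction or loss, quantified by qRT-PCR and normalized to ACTB, GAPDH and POLR2A. Human HepaRG cells receive test chemicals for 48 h at eight half-log concentrations from 100 uM in 0.5% DMSO.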

The term AC50 denotes the midpoint of the concentration-response curve, whichever way the signal moves.

Chain of Cytochrome P450 3A7 (Homo sapiens) (P24462 whole entry, looked up): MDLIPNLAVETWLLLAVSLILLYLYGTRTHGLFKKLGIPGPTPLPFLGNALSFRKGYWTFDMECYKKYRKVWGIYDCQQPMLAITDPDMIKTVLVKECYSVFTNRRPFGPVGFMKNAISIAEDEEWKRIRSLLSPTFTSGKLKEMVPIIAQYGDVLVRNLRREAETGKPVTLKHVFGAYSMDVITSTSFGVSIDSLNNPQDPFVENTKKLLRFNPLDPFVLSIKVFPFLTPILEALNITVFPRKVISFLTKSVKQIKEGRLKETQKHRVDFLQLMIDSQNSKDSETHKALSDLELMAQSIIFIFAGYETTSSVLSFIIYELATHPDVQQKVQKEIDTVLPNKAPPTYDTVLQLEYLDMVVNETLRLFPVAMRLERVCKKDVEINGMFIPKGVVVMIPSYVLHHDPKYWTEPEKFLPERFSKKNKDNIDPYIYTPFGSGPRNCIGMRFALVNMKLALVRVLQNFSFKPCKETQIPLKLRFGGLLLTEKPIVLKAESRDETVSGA
Chain of Cytochrome P450 2C19 (Homo sapiens) (P33261 whole entry, looked up): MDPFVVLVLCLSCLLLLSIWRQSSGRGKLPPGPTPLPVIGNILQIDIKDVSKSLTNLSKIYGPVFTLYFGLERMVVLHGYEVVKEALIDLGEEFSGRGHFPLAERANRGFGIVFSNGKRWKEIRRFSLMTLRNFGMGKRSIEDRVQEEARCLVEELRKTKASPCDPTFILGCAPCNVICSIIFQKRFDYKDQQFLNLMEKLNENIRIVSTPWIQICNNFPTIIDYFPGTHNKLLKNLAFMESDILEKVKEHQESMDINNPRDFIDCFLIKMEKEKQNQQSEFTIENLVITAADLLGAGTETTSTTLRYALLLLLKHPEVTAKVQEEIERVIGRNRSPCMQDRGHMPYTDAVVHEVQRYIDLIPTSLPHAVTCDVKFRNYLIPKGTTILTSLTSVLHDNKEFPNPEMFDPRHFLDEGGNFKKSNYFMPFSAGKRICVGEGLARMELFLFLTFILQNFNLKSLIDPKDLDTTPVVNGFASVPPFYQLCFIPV
Chain of Cytochrome P450 3A4 (Homo sapiens) (P08684 whole entry, looked up): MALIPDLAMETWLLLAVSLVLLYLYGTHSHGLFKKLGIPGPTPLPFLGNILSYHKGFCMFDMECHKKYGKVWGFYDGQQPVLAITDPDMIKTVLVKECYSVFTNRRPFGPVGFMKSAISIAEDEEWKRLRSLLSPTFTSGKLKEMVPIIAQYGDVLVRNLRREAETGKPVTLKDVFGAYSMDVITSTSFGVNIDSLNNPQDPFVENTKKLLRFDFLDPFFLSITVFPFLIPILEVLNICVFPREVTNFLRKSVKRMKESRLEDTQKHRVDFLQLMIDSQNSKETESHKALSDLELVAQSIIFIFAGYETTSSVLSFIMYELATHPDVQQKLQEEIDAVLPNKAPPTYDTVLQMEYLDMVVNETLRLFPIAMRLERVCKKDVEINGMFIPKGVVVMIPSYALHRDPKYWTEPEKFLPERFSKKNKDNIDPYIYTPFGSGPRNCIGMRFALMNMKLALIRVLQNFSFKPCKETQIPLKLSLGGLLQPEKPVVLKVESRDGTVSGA

Regarding `CCN(CC)C(=S)SSC(=S)N(CC)CC`, the outcome (in [1]; in assay [3]; in assay [5]; with CYP2C8 (gene 1558); with CYP2C9 (gene 1559); in the assay with CYP2E1 (gene 1571)) was inactive. Besides, the compound was classed as inactive (in the assay with CYP4A11 (gene 1579); in assay [6]; in [7]; in assay [8]; in assay [9]; in [10]). Moreover, the compound was classed as inactive (with CYP3A5 (gene 1577); in assay [11]; in assay [12]). In addition, the concentration at half-maximal activity (AC50) in [2] is 75.2 µM (active); in assay [4], 16.8 µM (active).
As to `CCCCC(CC)C(=O)OCCOCCOCCOC(=O)C(CC)CCCC` (stereo not given), the outcome (in assay [1]; in assay [2]; in assay [3]; in [4]; in assay [5]; with CYP2C8 (gene 1558)) was inactive. Also, the call (in the assay with CYP2C9 (gene 1559); in the assay with CYP2E1 (gene 1571); in assay [6]; in assay [13]; in [7]; in assay [8]) was inactive. Besides, the compound was classed as inactive (in assay [9]; in assay [10]; with CYP3A5 (gene 1577); in assay [14]; in assay [15]; in [11]). Besides, in [12], the outcome was inactive. For the same compound, the AC50 with CYP4A11 (gene 1579) is 50 µM (active).
`NNC(=O)c1ccncc1`: the compound was classed as inactive (in assay [1]; in assay [2]; in [3]; in assay [5]; with CYP2C8 (gene 1558); with CYP2C9 (gene 1559)). Moreover, the compound was classed as inactive (in the assay with CYP2E1 (gene 1571); with CYP4A11 (gene 1579); in assay [13]; in assay [7]; in assay [8]; in [9]). In addition, the compound was classed as inactive (in assay [10]; with CYP3A5 (gene 1577); in assay [14]; in assay [11]; in assay [12]). Moreover, the AC50 in assay [4] was 10.4 µM (active).
